Many of the other results were omitted from the sample, so hits are more common in it than they were.
Dicer processing: inhibitors of human Dicer processing of pre-microRNA. Q9UPY3. cat-ELCCA pre-miR-21 Dicer processing, chemiluminescence; active compounds read high. z-score at 25 µM. 47,000 tested, 6% active. AID 1347074; in the data active = z-score above about 3, passing the limit was not always enough;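 also: higher signal means more uncleaved substrate so more Dicer inhibition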
Target sequence (Q9UPY3 whole entry, looked up): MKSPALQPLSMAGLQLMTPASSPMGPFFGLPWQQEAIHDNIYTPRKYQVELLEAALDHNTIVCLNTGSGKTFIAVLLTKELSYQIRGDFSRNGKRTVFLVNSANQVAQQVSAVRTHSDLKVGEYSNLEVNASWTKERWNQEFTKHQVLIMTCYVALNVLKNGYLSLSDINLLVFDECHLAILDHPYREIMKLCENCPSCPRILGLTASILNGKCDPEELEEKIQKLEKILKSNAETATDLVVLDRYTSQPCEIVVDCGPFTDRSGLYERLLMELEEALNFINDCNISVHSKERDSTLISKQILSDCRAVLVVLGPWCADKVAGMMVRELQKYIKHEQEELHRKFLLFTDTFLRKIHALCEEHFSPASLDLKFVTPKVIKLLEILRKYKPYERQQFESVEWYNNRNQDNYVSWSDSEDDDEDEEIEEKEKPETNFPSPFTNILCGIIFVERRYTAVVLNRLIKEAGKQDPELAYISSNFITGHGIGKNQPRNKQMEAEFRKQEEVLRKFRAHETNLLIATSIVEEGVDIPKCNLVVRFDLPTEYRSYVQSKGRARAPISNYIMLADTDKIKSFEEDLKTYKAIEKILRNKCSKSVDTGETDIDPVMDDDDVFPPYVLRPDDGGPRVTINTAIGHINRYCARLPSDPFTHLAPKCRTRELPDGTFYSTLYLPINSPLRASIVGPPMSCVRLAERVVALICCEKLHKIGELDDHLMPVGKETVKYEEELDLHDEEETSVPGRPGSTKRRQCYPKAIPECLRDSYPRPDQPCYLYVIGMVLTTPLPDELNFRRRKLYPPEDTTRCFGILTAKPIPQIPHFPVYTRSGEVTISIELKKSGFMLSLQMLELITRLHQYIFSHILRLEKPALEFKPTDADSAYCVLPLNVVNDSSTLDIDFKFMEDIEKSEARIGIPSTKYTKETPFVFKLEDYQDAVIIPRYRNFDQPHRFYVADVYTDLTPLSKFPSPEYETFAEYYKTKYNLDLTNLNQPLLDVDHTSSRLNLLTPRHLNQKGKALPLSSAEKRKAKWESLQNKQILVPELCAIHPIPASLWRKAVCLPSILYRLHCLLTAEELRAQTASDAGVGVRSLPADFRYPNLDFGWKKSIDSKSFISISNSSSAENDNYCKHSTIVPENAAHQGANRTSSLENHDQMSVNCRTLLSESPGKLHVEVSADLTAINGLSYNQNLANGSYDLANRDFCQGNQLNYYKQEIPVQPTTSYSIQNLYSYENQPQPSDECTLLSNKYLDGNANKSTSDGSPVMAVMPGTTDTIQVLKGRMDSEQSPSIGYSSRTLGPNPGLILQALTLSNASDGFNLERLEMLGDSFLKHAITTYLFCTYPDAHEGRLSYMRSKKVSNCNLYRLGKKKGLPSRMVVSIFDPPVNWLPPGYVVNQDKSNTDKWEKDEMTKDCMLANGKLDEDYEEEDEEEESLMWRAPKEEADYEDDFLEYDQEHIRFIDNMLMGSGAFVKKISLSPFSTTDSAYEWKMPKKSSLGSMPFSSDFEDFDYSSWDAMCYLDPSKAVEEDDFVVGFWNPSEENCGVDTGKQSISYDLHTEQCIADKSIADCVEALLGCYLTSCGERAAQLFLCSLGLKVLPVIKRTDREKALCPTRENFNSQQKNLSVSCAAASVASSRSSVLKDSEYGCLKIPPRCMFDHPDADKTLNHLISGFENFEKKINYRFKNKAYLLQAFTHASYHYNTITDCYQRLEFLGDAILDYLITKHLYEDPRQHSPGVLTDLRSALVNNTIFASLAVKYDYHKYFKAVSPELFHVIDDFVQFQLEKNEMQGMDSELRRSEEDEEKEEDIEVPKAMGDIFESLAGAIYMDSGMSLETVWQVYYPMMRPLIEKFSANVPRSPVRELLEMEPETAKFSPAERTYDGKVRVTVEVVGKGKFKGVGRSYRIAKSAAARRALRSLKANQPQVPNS
A number is an active result; . = inactive.

SMILES	Dicer processing
Cc1cc2n(n1)C(c1ccc(O)cc1)Nc1ccccc1-2 (centres undefined)	.
Cc1ccc(C2=NC(C(F)(F)F)(C(F)(F)F)N=C(N(C)C)O2)cc1	3.7
O=C1CCCC2=C1C(c1ccc(Br)cc1)C1C(=O)c3ccccc3C1=N2 (centres undefined)	.
CCCOc1ccc(C2C(C(=O)OC)=C(C)NC3=C2C(=O)CCC3)cc1OC (centres undefined)	.
Cc1cccc(C)c1N=Cc1c(O)[nH]c(=O)[nH]c1=O	.
COc1c(Cl)cc(Cl)c(OC)c1C(=O)NC(=O)Nc1c(Cl)cc(Cl)cc1Cl	3.16
Cc1ccc(/C(O)=C2\C(=O)C(=O)N(CCCN3CCOCC3)C2c2ccc(F)cc2)cc1 (centres undefined)	.
Nc1c2c(nc3cccc(F)c13)OCCC2	.
Cc1c(C)c(C)c(CSC(N)=Nc2ccc(F)cc2)c(C)c1C	3.29
Cc1ccc(O)c(-c2cc(C(F)(F)F)[nH]n2)c1	4.1
CCOC(=O)c1sc(=S)n(-c2ccc(OC)cc2)c1C	4.2
Cc1ccc2ncnc(NCc3ccco3)c2c1	4.5
O=C(CSc1nc(-c2ccccc2)cc(C(F)(F)F)n1)Nc1ccc2c(c1)OCO2	.
O=C(OCCN1CCN(C2=NS(=O)(=O)c3ccccc32)CC1)c1cccc2ccccc12	3.2
CCOC(=O)CNC(=O)c1cc2cc(Br)ccc2o1	.
Cc1cccc(C)c1C(=O)NC(=O)Nc1c(F)cc(F)cc1F	56
O=C(Nc1cccnc1)c1cc2c(ccc3ccccc32)o1	.
O=C(NCCN1CCOCC1)c1cc2nc(-c3ccc(Br)cc3)cc(C(F)(F)F)n2n1	.
CC12CN3CC(C)(CN(C1)C3c1ccccc1Cl)C2 (centres undefined)	.
Cc1ccc(S(=O)(=O)N2CCN(c3nc(C)nc4sc5c(c34)CCCC5)CC2)cc1	.
CNC(=S)N(Cc1ccc(Cl)cc1)Cc1cccnc1	.
COC(=O)C1=C(C)NC2=C(C(=O)CC(c3ccccc3)C2)C1c1ccccc1F (centres undefined)	.
CC(C)(C)c1cc(C(=O)/C(C#N)=C/Nc2ccccc2)no1	.
CC(C)=CC(NCc1ccccc1O)C(=O)O (centres undefined)	.
CN(C)C(=S)Sc1c(O)c2ccccc2n(C)c1=O	.
SMILES	Dicer processing
N#CC(C#N)C(CC(=O)c1ccccc1)c1ccccc1 (centres undefined)	4.2
Cc1ccc(C(=O)Nc2nc(-c3ccc(C)c(Cl)c3)c(C)s2)cc1	.
CCOc1ccc(OCc2ccc(C(=O)NC(C)(C)C)o2)cc1	3.4
Cc1ccc2oc(=O)c(CCC(=O)O)nc2c1	.
Cc1ccc2[nH]c(=O)c(-c3ccccc3)c(O)c2c1	.
CCOC(=O)C1(C)Oc2cc(Cl)ccc2NC1=O (centres undefined)	.
Cc1ccc2c(c1)-c1cc(C)nn1C(c1sccc1C)N2 (centres undefined)	.
CCc1ccc(-n2nnnc2/C=C/N(C)C)cc1	.
Cc1ccc(C(C)C)c(OCc2nc3ccccc3n2C)c1	.
CCOc1cc(C2Nc3ccc4ccccc4c3C3=C2C(=O)CC(C)(C)C3)ccc1O (centres undefined)	.
Nc1nc2c(c(=O)[nH]1)C(c1ccc(OCc3cccc(Cl)c3)cc1)CC(=O)N2 (centres undefined)	.
CCC(Oc1ccccc1)C(=O)Nc1nc2c(s1)C(=O)CC(C)(C)C2 (centres undefined)	.
Cc1nc(Nc2nc(-c3ccc(F)cc3)cc(=O)[nH]2)nc2ccccc12	.
Cc1ccc(C2Nn3c(C)nnc3SC2C(=O)Nc2ccc(Br)cc2F)cc1 (centres undefined)	.
CCCCCOC(=O)C1=C(C)NC2=C(C(=O)CCC2)C1c1ccccc1OCCC (centres undefined)	.
CS(=O)(=O)n1nc(-c2ccco2)nc1SCc1ccccc1	.
COc1ccc(C(=O)/C=C2\SC(=O)C(=O)N2c2ccccc2)cc1	.
COc1cccc(Nc2nc(N)nc(CN3CCc4ccccc4C3)n2)c1	.
Cc1ccc2nc(Cc3ccc(N)cc3)[nH]c2c1	.
Cc1ccc(NC(=S)NNC(=O)CCc2ccc(O)cc2)c(Cl)c1	.
Cn1c(=O)c2c(nc(Sc3nnc(N)s3)n2C)n(C)c1=O	3.1
CC1=NC(=O)CN1c1ccc(N)cc1	4.02
O=C(N/C=C/c1ccsc1)Sc1ccc(Cl)cc1	.
COC(=O)C1(C(=O)OC)C2C3C4CC5C6C4C2C6C1C53 (centres undefined)	5.4
O=c1c(Cl)c(N2CCOCC2)cnn1-c1c(Cl)cc(C(F)(F)F)cc1Cl	.
SMILES	Dicer processing
Cc1ccc2ncnc(NC(CO)C(=O)O)c2c1 (centres undefined)	.
COc1cc2c(cc1OC)C1=C(C#N)CN(CCc3ccccc3)CN1CC2	.
NC(=O)c1sc(-c2ccc(Cl)cc2)cc1NS(=O)(=O)c1cc(C(F)(F)F)cc(C(F)(F)F)c1	3.7
O=C(COC(=O)c1cc2ccccc2cc1OC(=O)c1ccc(Cl)cc1)c1ccccc1	.
O=C1c2ccccc2C(=O)N1CN(Cc1ccsc1)CN1C(=O)c2ccccc2C1=O	.
CC1(C)C/C(=N\NC(N)=O)c2ccc(OCc3ccccc3)cc2O1	.
O=C1C2C3C=CC(O3)C2C(=O)N1OCc1ccc([N+](=O)[O-])cc1 (centres undefined)	.
CC12CN3CC(C)(CN(C1)C3c1ccc(F)cc1)C2 (centres undefined)	.
Cc1ccc(C)c(OCc2nc(-c3cccs3)no2)c1	.
Cc1cc2ccccc2n2c(SCC(=O)c3ccc4c(c3)OCCO4)nnc12	.
CSc1ncccc1C(=O)NC(CC(C)C)C(=O)O (centres undefined)	.
COC(=O)C1=C(C(=O)c2ccccc2)C(c2ccccc2OC)n2nnnc2N1 (centres undefined)	.
CC(C)n1cc(C(N)=S)c(=O)n(Cc2ccccc2)c1=O	.
Cn1c(=O)[nH]c(=O)c2c1nc(NCCCO)n2CCO	.
COC(=O)CSC1=C(C#N)C(=O)NC(c2ccc(OC)cc2)S1 (centres undefined)	.
Cc1oc2c(CN3CCC(C)CC3)c(O)ccc2c(=O)c1-c1nc2ccccc2s1	.
CCOC(=O)c1[nH]ncc1-c1ccc(Cl)cc1Cl	.
CCOC(=O)c1sc(=S)n(-c2ccc(Cl)cc2)c1C	.
O=c1c(Cc2ccc(Cl)c(Cl)c2)c(-c2ccccc2)sc2ccccc12	.
Cc1cc(Cl)ccc1OCC1NCCS1 (centres undefined)	.
CNC(=O)NNc1ccc(-c2csnn2)cc1	.
Cc1nc(SCC(=O)c2ccc(Cl)cc2)[nH]c(=O)c1CCC(C)C	.
Cc1ccc(-n2c(=O)[nH]c3sc(-c4ccccc4)cc3c2=O)cc1	3.2
COc1ccc(C(CC(=O)c2cccs2)Sc2ccccc2N)c(Cl)c1OC (centres undefined)	.
Cc1cc(C)c2nc(Nc3nc(O)cc(=O)[nH]3)nc(C)c2c1	5.25
O=c1oc(-c2ccccc2Cl)nc2ccc(I)cc12	.
COc1ccccc1Nc1nc(-c2sc(N)nc2C)cs1	.
CN(C(=O)CSc1ccc(Cl)cc1)c1ccc(F)cc1F	.

Screening data deposited in PubChem BioAssay by Center for Chemical Genomics, University of Michigan.
